SMILES strings stand for the structures. About 2,500 (1.9%) of roughly 130,000 compounds were called active.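 The calls were made as follows: active = signal ratio slope over the read window, or its plate-corrected B-score, at least 3 SD from the plate mean, either direction; inactive = the rest.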 The list comes from a sample in which actives are over-represented; it also holds similar structures and randomly drawn compounds.

The target in the test is ATP-sensitive inward rectifier potassium channel 1 (Homo sapiens) (UniProt P48048). The test is described as follows: Kir1.1 channel activity modulation, library screen – cell-based, thallium flux, MLSMR library, primary screen (AID 1918).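 Also: B-score of the F/F0 ratio slope over 7 to 12 s after thallium.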 Particulars: Tet-inducible ROMK, thallium flux fluorescence; at 10 µM; actives lie on both sides.
Chain of ATP-sensitive inward rectifier potassium channel 1 (Homo sapiens) (P48048 whole entry, looked up): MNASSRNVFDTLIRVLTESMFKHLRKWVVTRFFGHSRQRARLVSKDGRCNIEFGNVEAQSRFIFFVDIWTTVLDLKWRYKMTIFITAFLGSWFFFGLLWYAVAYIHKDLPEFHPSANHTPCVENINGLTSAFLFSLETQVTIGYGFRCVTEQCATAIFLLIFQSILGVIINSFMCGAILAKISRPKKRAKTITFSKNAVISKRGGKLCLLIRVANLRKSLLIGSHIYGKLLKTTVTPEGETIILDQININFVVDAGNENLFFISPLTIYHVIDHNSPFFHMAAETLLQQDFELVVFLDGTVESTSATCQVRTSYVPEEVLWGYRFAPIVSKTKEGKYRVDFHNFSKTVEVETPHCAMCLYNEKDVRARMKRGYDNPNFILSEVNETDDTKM
As for `Clc1ccc2nc3c(c(-c4ccccc4)c2c1)CNCC3`, the B-score was -3.67 (active).
Consider `O=c1[nH]c(=O)n(-c2ccccc2)c(O)c1C=NC12CN3CN(CN(C3)C1)C2`, for which the B-score was 0.583 (inactive).
As for `CC1=C2C(=O)C3C(CC=C4CC(OC5OC(O)C(O)C(O)C5CO)CCC43C)C2CCC12OC1CC(C)CNC1C2C` (stereo not given), the figure is -0.573 (inactive); as for `Cc1cc(C=C2C(=O)NC(=O)NC2=O)c(C)n1-c1ccncc1`, -3.19 (active).
Turning to `O=C1N=c2ccccc2=C/C1=C\c1c(O)[nH]c(=S)[nH]c1=O`, the B-score is 0.454 (inactive).
For `COc1ccc(NC(=O)N2CCC3(CC2)OCCO3)c(OC)c1`, the B-score was -0.624 (inactive).
To `O=C(COC(=O)Cc1ccccc1)Nc1ccc(F)cc1` belongs -0.767 (inactive); to `CC1=C(C(=O)Nc2ccccc2)S(=O)(=O)CCO1`, 0.94 (inactive).
For `O=C(Nc1cccc2ccccc12)N1CCC2(CC1)OCCO2`, the B-score is -0.682 (inactive).
With `O=C(Cn1c(=O)n(CC2CS2)c2ccccc21)N1CCCCC1` (stereo not given), the B-score was 1.36 (inactive).
To `CC(C)CN1CCN(Cc2ccccc2C(F)(F)F)CC1CCO` (stereo not given) belongs -0.0138 (inactive); to `Cc1ccccc1N1C(=O)NC(=O)/C(=C\c2cc(C)n(C)c2C)C1=O`, 0.936 (inactive).
As for `CNC(=O)O/N=C(\N)Cc1csc2ccccc12`, the figure is 0.164 (inactive); as for `COc1ccccc1N=Nc1c(O)[nH]c(=S)[nH]c1=O`, -2.66 (active); as for `CCCOC(=O)C1C2c3ccccc3C(c3ccccc32)C1C(=O)O` (stereo not given), 0.827 (inactive).
On to `COC(=O)N1C(c2ccccc2)C1c1ccccc1` (stereo not given), for which the B-score is 0.0342 (inactive).
As for `Cc1cc(/C=C2/C(=O)NC(=O)N(Cc3ccco3)C2=O)c(C)n1-c1ccc(C(=O)O)cc1`, the B-score was 0.104 (inactive).
As for `N=c1ccccn1Cc1ccccc1`, the B-score is 2.77 (active).
As for `CN(C)/C=C(\C=[N+](C)C)c1[nH]ncc1[N+](=O)[O-]`, the B-score was 0.157 (inactive).
As to `Cc1nc2ccccn2c1P(=S)(N1CCCCC1)N1CCCCC1`, the B-score was -3.59 (active).
In the case of `CC(C)Oc1cccc(C(=O)C2CCCN(C3CCOCC3)C2)c1` (stereo not given), the B-score is 0.0502 (inactive).
Turning to `OC1/C(=C/c2ccc(C(F)(F)F)cc2)N2CCC1CC2` (stereo not given), the B-score was -1.88 (inactive).
Consider `CCOCCc1c(O)[nH]c(=S)[nH]c1=O`, for which the B-score is -0.807 (inactive).
As for `CCCCCCCCCCCCn1ccc(=N)cc1`, the B-score is -10.9 (active).
As to `CC(Cc1cccs1)NCc1ccc(Cl)cc1` (stereo not given), the B-score was 0.0543 (inactive).
To `O=c1[nH]c(=O)n(CCc2ccccc2)c(O)c1/C=N/N1CCOCC1` belongs 0.152 (inactive).
As to `CCN1CCN(c2ccc([N+](=O)[O-])cc2C#N)CC1`, the B-score is -0.443 (inactive).
`Cc1ccc(-c2cc(C(=O)N3CCC4(CC3)OCCO4)no2)cc1`: the B-score is 1.11 (inactive).
Turning to `CSc1nc2ccc(C)cc2c(=O)n1-c1cccnc1`, the B-score was -0.218 (inactive).
Take `CC(C)c1ccc(-n2c(O)c(/C=N/N3CCOCC3)c(=O)[nH]c2=S)cc1`: the B-score was 0.913 (inactive).

The values above are taken from PubChem BioAssay AID1918 (Vanderbilt High Throughput Screening Facility, 2009).
